A selection: hits, their analogues and other compounds. The true share with any hit is near 11%.
AmpC inh detg: inhibitors of E. coli AmpC beta-lactamase with detergent | Potency, µM (highest dose often 114 µM), hits mostly inhibitors | AmpC hydrolysis of nitrocefin, absorbance 480 nm, 0.01% Triton | 370,000 compounds, 0.041% hits; further: nearly all actives have a fitted effect of over 25% in size
Target sequence (P00811 whole entry, looked up): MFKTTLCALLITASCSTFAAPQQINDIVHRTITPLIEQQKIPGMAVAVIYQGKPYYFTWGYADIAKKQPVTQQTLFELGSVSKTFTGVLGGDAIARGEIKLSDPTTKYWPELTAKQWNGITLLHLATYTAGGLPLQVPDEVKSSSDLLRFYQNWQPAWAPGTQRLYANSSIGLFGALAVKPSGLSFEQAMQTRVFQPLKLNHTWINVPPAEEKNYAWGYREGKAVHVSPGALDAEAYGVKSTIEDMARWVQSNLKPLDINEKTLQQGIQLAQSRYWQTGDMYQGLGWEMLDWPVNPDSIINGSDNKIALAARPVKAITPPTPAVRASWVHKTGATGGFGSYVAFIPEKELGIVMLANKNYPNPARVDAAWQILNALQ
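AmpC (5.3 nM in the dispensed reagent) in 20 mM phosphate pH 7.0 with 0.01% (detergent screen) or 0.0001% Triton X-100 was preincubated with compounds for 15 min at room temperature. Nitrocefin was then added from an 800 uM solution, and hydrolysis was followed at 480 nm.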
AMA1 RON2 block: disrupts binding of P. falciparum AMA1 to RON2; AlphaScreen AMA1-biotinylated RON2 peptide binding; Potency, µM (series often up to 58.2 µM), actives largely listed as inhibitors; 360,000 compounds, 0.2% hits; AID 720542; further: nearly all actives have a fitted effect of over 45% in size
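AMA1 (3D7) with his tag at 25 nM final met compounds first, then biotinylated RON2 peptide at 25 nM; detection used donor plus acceptor beads, 10 µg/mL apiece, read by AlphaScreen after 30 min at room temperature.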
AmpC no deterg: inhibitors of E. coli AmpC beta-lactamase without detergent; AmpC nitrocefin hydrolysis, absorbance 480 nm, 0.0001% Triton; Potency, µM (top dose mostly 57.1 µM), most hits filed as inhibitors; 330,000 compounds, 0.52% hits; AID 485341; further: nearly all actives have a fitted effect of over 20% in size
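AmpC (5.3 nM in the dispensed reagent) in 20 mM phosphate pH 7.0 with 0.01% (detergent screen) or 0.0001% Triton X-100 was preincubated with compounds for 15 min at room temperature. Nitrocefin was then added from an 800 uM solution, and hydrolysis was followed at 480 nm.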
HCV inhibitor: HCV inhibition; Huh7.5.1 HCVcc-Cre infection, luciferase reporter, 44 h; Potency, µM (series often up to 41.8 µM), usual class: inhibitors; 340,000 compounds, 3.4% hits; AID 651820
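Cells seeded at 1,000/well and cultured 4 h, then compounds added followed by HCVcc-Cre virus (~0.5 moi). After 44 h further culture, luciferase substrate was added, plates held 15 min at room temperature, and luminescence read for 15 sec.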
Pf growth 48h: inhibits P. falciparum growth in the first generation, 48 h. P. falciparum luciferase growth in erythrocytes, 48 h. Potency, µM (doses to about 28.7 µM), most hits filed as inhibitors. 310,000 compounds, 5.9% hits. AID 504832
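In quantitative HTS format, infected erythrocytes bearing luciferase-reporter parasites were treated for a single generation at 37 C. Luminescence after adding detection reagent served as the growth measure.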
Pf growth 96h: P. falciparum growth inhibition at 96 hour, primary screen for plastid delayed-death inhibitors; Potency, µM (top dose mostly 28.7 µM), hits mostly inhibitors; 320,000 compounds, 6.9% hits; P. falciparum luciferase reporter growth, 96 h
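P. falciparum expressing integrated firefly luciferase grown in erythrocytes (2% hematocrit, 0.05% parasitemia final) with compounds for 96 hours at 37 C, 5% CO2. Growth inhibition read as loss of luminescence after adding luciferase detection reagent.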
Hits are given with their value. The call rests on the fitted dose curve; in most records, active means well fitted curve in the direction sought with a large enough effect; inconclusive means small, poorly fitted or top-dose-only effect, or another doubt; inactive means no such curve, though single readings can be large; an effect the other way counts as inactive or inconclusive.

Results for O=C(CCN1C(=O)c2ccccc2C1=O)Nn1cnnc1 ?
AmpC inh detg: inactive; AMA1 RON2 block: inactive; AmpC no deterg: inactive; HCV inhibitor: inactive; Pf growth 48h: inactive; Pf growth 96h: 2.9µM

Results for COc1ccc(OC)c(NS(=O)(=O)c2ccc(-c3cc(C)no3)s2)c1 ?
AmpC inh detg: inactive

Results for Cc1nc(-c2ccc(F)cc2)c(CC(=O)N(C)CC(=O)Nc2cccc(F)c2)s1 ?
AMA1 RON2 block: inactive

Results for O=C(c1cc(COc2cccc3cnccc23)on1)N1CCCC(CCCO)C1 (stereo unspecified) ?
AmpC inh detg: inactive; AMA1 RON2 block: inactive; AmpC no deterg: inactive; HCV inhibitor: 1.4µM; Pf growth 48h: inactive; Pf growth 96h: inactive

How did Cc1ccc(-c2nc(SCC(N)=O)c(C#N)c3c2CCCC3)cc1 do in these assays?
AmpC inh detg: inconclusive; AMA1 RON2 block: inactive; AmpC no deterg: inactive; HCV inhibitor: inconclusive; Pf growth 96h: inconclusive

How did CCc1cc2c(NCc3ccco3)ncnc2s1 do in these assays?
AmpC inh detg: inactive; AMA1 RON2 block: inactive; AmpC no deterg: inactive; HCV inhibitor: 16µM; Pf growth 48h: inactive; Pf growth 96h: inactive

Results for Cc1cc(C)cc(NC(=O)CSc2oc(-c3cccs3)nc2S(=O)(=O)c2ccccc2)c1 ?
AmpC inh detg: inactive

Results for COc1ccc(/C=N/Nc2nc(C)c([N+](=O)[O-])c(N(C)c3ccccc3)n2)cc1OC ?
AmpC inh detg: inactive; AMA1 RON2 block: inactive; AmpC no deterg: inactive; HCV inhibitor: inactive; Pf growth 48h: inactive; Pf growth 96h: inactive

What do the screens show for `COCCCNc1nc(-c2ccc(Cl)cc2)nc2ccccc12`?
AmpC inh detg: inactive; AMA1 RON2 block: inactive; AmpC no deterg: inactive; HCV inhibitor: 13µM; Pf growth 48h: inactive; Pf growth 96h: inconclusive

How did COC(=O)Cc1ccc(NC(=S)N2CCN(c3ccccn3)CC2)cc1 do in these assays?
AmpC inh detg: inactive; AMA1 RON2 block: inactive; AmpC no deterg: inactive; HCV inhibitor: inactive; Pf growth 48h: inactive; Pf growth 96h: inactive

Results for CCOC(=O)C1CCCN(c2nc3c(S(=O)(=O)c4ccc(Br)cc4)nnn3c3ccsc23)C1 (stereo unspecified) ?
AmpC inh detg: inactive

What do the screens show for `COc1ccc(NC(=O)CC2C(=O)N(c3cccc(OC)c3)C(=O)N2Cc2cccnc2)cc1` (stereo unspecified)?
AmpC inh detg: inactive

Results for Cc1cc(Br)cc(/C=N/NC(=O)c2ccc3c(c2)OCO3)c1O ?
AmpC inh detg: inactive; AMA1 RON2 block: inactive; AmpC no deterg: inactive; HCV inhibitor: inconclusive; Pf growth 48h: 13µM; Pf growth 96h: 13µM

Results for CC1CCCC(NC(=O)c2ccc3c(c2)N(Cc2ccccc2)C(=O)CS3=O)C1C (stereo unspecified) ?
AmpC inh detg: inconclusive; AMA1 RON2 block: inactive; AmpC no deterg: inconclusive; HCV inhibitor: inactive; Pf growth 48h: 17µM; Pf growth 96h: 10µM

How did Cc1ccc2nc(Nc3nc(C)cc(C(F)(F)F)n3)nc(C)c2c1 do in these assays?
AmpC inh detg: inactive; AMA1 RON2 block: inactive; AmpC no deterg: inactive; HCV inhibitor: inactive; Pf growth 48h: inconclusive; Pf growth 96h: 5.2µM

What do the screens show for `Cc1cc(S(=O)(=O)Nc2cccc(-c3ccc(N4CCOCC4)nn3)c2)c(C)cc1Cl`?
AmpC inh detg: inactive

How did COc1ccc(Cn2nnnc2CN2CCC(c3nc4ccccc4s3)CC2)cc1 do in these assays?
AmpC inh detg: inconclusive; AMA1 RON2 block: inactive; AmpC no deterg: inactive; HCV inhibitor: 25µM; Pf growth 48h: 12µM; Pf growth 96h: inactive

How did CCN(CC)C(=O)CSc1nc2c(c(=O)n(C)c(=O)n2C)n1Cc1ccccc1 do in these assays?
AmpC inh detg: inactive

Results for C=CCn1c(SCCOc2ccc(OC)cc2)nnc1C(C)NC(=O)c1ccc(OC)cc1 (stereo unspecified) ?
AmpC inh detg: inactive; AMA1 RON2 block: inconclusive; AmpC no deterg: inactive; HCV inhibitor: inactive; Pf growth 96h: 6.57µM

What do the screens show for `COc1ccc(S(=O)(=O)NCCC(=O)NC(C)c2ccccc2)cc1` (stereo unspecified)?
AmpC inh detg: inactive; AMA1 RON2 block: inactive; AmpC no deterg: inactive; HCV inhibitor: inactive; Pf growth 48h: inactive; Pf growth 96h: 7.4µM

How did Cc1[nH]c(-c2ccco2)nc1C(=O)O do in these assays?
AmpC inh detg: inactive; AMA1 RON2 block: inactive; AmpC no deterg: inactive; HCV inhibitor: inactive; Pf growth 48h: inactive; Pf growth 96h: 6.6µM

What do the screens show for `Cc1cccc(OCC(=O)Nc2ccccc2C(=O)OCc2cc(=O)n3ccsc3n2)c1`?
AmpC inh detg: inactive

Results for CCN1C(=O)[C@@H]2[C@@H](c3ccc(-c4ccc(OC)cc4)c(OC)c3)N3CCCC[C@@]3(C(=O)OC)[C@@H]2C1=O ?
AmpC inh detg: inactive; AMA1 RON2 block: inactive; AmpC no deterg: inactive; HCV inhibitor: inactive; Pf growth 48h: 2.9µM; Pf growth 96h: 4.1µM

What do the screens show for `CCCN(N=Nc1cccc([N+](=O)[O-])c1)c1cccc([N+](=O)[O-])c1`?
AmpC inh detg: inactive; AMA1 RON2 block: inactive; AmpC no deterg: inactive; HCV inhibitor: 1.1µM; Pf growth 48h: inactive

How did CCc1ccc(NC(=O)CSc2nc(=O)n(Cc3cccnc3)c3c2CCC3)cc1 do in these assays?
AmpC inh detg: inactive

Results for O=S(=O)(NCCc1csc2nc(-c3ccc(Cl)cc3)nn12)c1ccc2c(c1)OCCO2 ?
AmpC inh detg: inactive

What do the screens show for `Cc1cccc(C)c1OC(=O)CSc1nnc(-c2ccc3c(c2)OCO3)o1`?
AmpC inh detg: inactive

Results for CCCCn1c(=O)n(CC(O)c2ccccc2)c(=O)c2c1ncn2C1CCCC1 (stereo unspecified) ?
AmpC inh detg: inactive; AMA1 RON2 block: inactive; AmpC no deterg: inactive; HCV inhibitor: inactive; Pf growth 48h: 2.9µM; Pf growth 96h: inconclusive

Results for C=CCNc1nc(C(=O)OCC(=O)c2ccc(C)c([N+](=O)[O-])c2)cs1 ?
AmpC inh detg: inactive; AMA1 RON2 block: inactive; AmpC no deterg: 20µM; HCV inhibitor: inactive; Pf growth 48h: inactive; Pf growth 96h: inactive

Results for O=[N+]([O-])c1cc(-c2nc(-c3ccccc3)no2)ccc1NCCc1ccccc1 ?
AmpC inh detg: inactive

What do the screens show for `Cc1sc2nc(CSCC(=O)Nc3ccccc3C#N)[nH]c(=O)c2c1C`?
AmpC inh detg: inactive; AMA1 RON2 block: inactive; AmpC no deterg: inactive; HCV inhibitor: inactive; Pf growth 48h: inactive; Pf growth 96h: 5.2µM

How did CCc1ccc(NC(=O)Cn2cnc3sc(C)c(S(=O)(=O)N4CCN(c5ccccc5OC)CC4)c3c2=O)cc1 do in these assays?
AmpC inh detg: inactive

What do the screens show for `O=C(Nc1ccc(N2CCN(c3ccc(F)cc3)CC2)c(C(=O)O)c1)c1ccccc1F`?
AmpC inh detg: inactive

Source: PubChem
